Screens as filed in PubChem BioAssay.
FXIIa inh mix: human factor XIIa inhibitors, primary screen, biochemical, pooled compound mixtures, fluorogenic substrate | Coagulation factor XII (Homo sapiens), P00748 | purified FXIIa | inhibition, % at 5 µM | 0.2% of 62,000 active | AID 684, 2007
M1 ag: M1 muscarinic receptor agonists, primary screen, CHO-M1 cells, Fluo-4 calcium, agonist mode | Muscarinic acetylcholine receptor M1 | B-score at 10 µM | 3% of 64,000 active | Fluo-4 calcium fluorescence; hits give high values | AID 626, 2007;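 active means fluorescence rise, raw or as B-score row- and column-corrected plate score, outside the 99.7% band of its plate's samples, either direction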
M1 antag: antagonists of rat M1 muscarinic receptor; CHO-M1 cells, Fluo-4 calcium, ACh EC80 antagonist mode; hits give low values; 3.4% of 64,000 active; B-score at 10 µM;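 active means calcium fluorescence response, raw or row-and-column corrected B-score, differing from the plate sample mean either way at a set confidence level, mostly lower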
DAT uptake mod: changed hDAT dopamine uptake under cocaine IC80, either direction, primary screen, cocaine antagonist project, cell-based, LLC-PK1 hDAT, [14C]-dopamine uptake, MLSMR. LLC-PK1 hDAT cells, [14C]-dopamine uptake with cocaine IC80; actives deviate in either direction. B-score at 10 µM. 1.3% of 110,000 active. AID 449768, 2010;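 active means Z score or B-score, a plate-position-corrected score, falls beyond the plate's 99.7% confidence bounds, in either direction; inactive means both scores lie inside the 99.7% bounds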
Target sequence (Q01959 whole entry, looked up): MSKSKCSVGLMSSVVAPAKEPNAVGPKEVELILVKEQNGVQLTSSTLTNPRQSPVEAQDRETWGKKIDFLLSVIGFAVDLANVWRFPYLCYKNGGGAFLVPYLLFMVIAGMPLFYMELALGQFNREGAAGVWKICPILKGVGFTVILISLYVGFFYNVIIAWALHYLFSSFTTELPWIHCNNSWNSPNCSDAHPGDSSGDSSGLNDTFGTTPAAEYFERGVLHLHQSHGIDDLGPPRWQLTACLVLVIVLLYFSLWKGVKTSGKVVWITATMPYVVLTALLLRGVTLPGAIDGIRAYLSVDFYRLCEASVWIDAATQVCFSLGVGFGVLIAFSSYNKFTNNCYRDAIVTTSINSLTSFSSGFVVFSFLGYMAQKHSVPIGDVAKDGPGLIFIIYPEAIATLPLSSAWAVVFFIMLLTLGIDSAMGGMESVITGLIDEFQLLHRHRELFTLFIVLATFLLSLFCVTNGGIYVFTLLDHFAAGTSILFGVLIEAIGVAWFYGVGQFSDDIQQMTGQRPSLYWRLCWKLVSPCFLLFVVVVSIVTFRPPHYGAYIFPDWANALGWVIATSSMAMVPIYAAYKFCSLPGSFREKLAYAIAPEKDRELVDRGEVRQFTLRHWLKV
FXIa mix inh: FXIa protease inhibitors in compound pools, primary screen, biochemical, 10-compound mixtures | Coagulation factor XI (Homo sapiens), P03951 | purified FXIa, fluorogenic substrate, pooled mixtures | inhibition, % at 5 µM | 0.19% of 62,000 active;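 further: each value is inhibition by a whole ten-compound pool holding the compound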
D1 mod: D1 CRE-luciferase signal change, two-sided – cell-based, HEK293 D1, dopamine EC30, D1 allosteric modulator project, primary screen; D(1A) dopamine receptor (Homo sapiens), P21728; 5.9% of 58,000 active; B-score at 10 µM; AID 641, 2007; dopamine EC30 potentiation; actives deviate in either direction;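 active means luminescence count or its row- and column-corrected plate score outside the 99.7% band of the plate's sample wells, on either side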
D1 mod confirm: D1 receptor positive allosteric modulators, retest, confirmation, cell-based, HEK293 D1, CRE-luciferase, duplicate; shares compounds with D1 mod; dopamine EC30 potentiation; hits give high values; luminescence at 10 µM; 88% of 2,200 active; AID 642, 2007;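 active means luminescence in either of two replicates above the same-plate mean plus 3 SD of the low-dose dopamine control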
D1 ag no DA: D1 receptor agonism without dopamine, confirmation, mechanism study for D1 allosteric modulator project, cell-based, HEK293 D1, CRE-luciferase, secondary assay 1. AID 646, 2007. luminescence at 10 µM. shares compounds with D1 mod. luminescence, no dopamine; hits give high values. 0.8% of 1,900 active; in the data active means luminescence above about 3900
Isoprot counter: alters isoproterenol CRE-luciferase response in HEK293 cells. 63% of 2,200 active. HEK293 D1 CRE-luciferase, isoproterenol EC30 counter-screen. shares compounds with D1 mod. AID 647. calls only at 10 µM;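 active means luminescence in either replicate above plate mean of wells with a partly effective reference agonist dose plus 3 SD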;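 further: isoproterenol raises cAMP through native beta-adrenoceptor Gs so signal bypasses D1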
Numbers stand for hits; i = inactive; nt = no result shown; + = active, no number. Hits are enriched below; roughly 7.4% of the tested compounds scored in any of these assays. Unless noted, no stated cut-off is given here; in the data, active means inhibition above about 20% (passing the limit was not always enough); inactive means the rest.

SMILES	FXIIa inh mix	M1 ag	M1 antag	DAT uptake mod	FXIa mix inh	D1 mod	D1 mod confirm	D1 ag no DA	Isoprot counter
COc1ccc(N2C(=O)c3ccccc3NC23CCC(C)CC3)cc1 (configuration not stated)	nt	nt	nt	i	nt	nt	nt	nt	nt
Clc1ccccc1-c1nnc2sc(-c3ccc(Br)o3)nn12	i	i	i	i	i	2.3	8388	i	i
CCN(CC)S(=O)(=O)c1cccc(-c2nnc(SCCOc3ccccc3)o2)c1	i	i	i	i	i	14	i	i	i
O=C(NC1CCCC1)C1CCC(=O)N1C1CCCC1 (configuration not stated)	i	i	i	i	i	i	nt	nt	nt
CCCC1S/C(=N/N=C/c2ccc(OC)cc2)N(Cc2ccc(OC)cc2)C1=O (configuration not stated)	nt	nt	nt	i	nt	nt	nt	nt	nt
CSc1nc(Oc2ccc(=O)[nH]n2)nc(N(C)C)n1	nt	i	i	i	nt	nt	nt	nt	nt
Cn1c2c(c3ccccc31)CC/C2=N\O	i	i	i	i	i	4.7	8132	i	i
COc1ccc(Cc2nnc(-c3cccc(C)c3)o2)cc1OC	i	i	i	i	i	4.3	13948	i	+
Cc1cc(C)cc(Nc2cc(C)nc3nc(C)nn23)c1	i	i	i	i	i	i	nt	nt	nt
Cc1oc(-c2ccc(Cl)cc2)nc1CN1CCC(C(=O)NCCCN2CCOCC2)CC1	i	i	i	i	i	3.65	i	i	i
CCOC(=O)c1nnn(-c2nonc2N)c1-c1ccc(OC)cc1	i	i	i	i	i	11	22732	i	+
COc1ccc2cc(CN(CCc3ccccc3)Cc3nnnn3CC3CCCO3)c(=O)[nH]c2c1 (configuration not stated)	i	i	i	i	i	i	nt	nt	nt
CC(=O)NCCn1c(SCc2cc(=O)n3cc(Cl)ccc3n2)nc2ccccc2c1=O	i	i	i	i	i	3.7	8148	i	+
O=C(CN1CCOCC1)Nc1ccc(Oc2ccc(NC(=O)CN3CCOCC3)cc2)cc1	i	i	i	i	i	i	nt	nt	nt
COc1ccc(CNCCNC(=O)c2ccco2)c(OC)c1OC	i	i	i	i	i	i	nt	nt	nt
CCOC(=O)C1CCCN(CCC(C)c2ccccc2)C1 (configuration not stated)	i	i	i	i	i	i	nt	nt	nt
Cc1cnn(-c2nc(-c3cccs3)cc(C(F)(F)F)n2)c1	i	nt	nt	i	i	15	14404	nt	+
C/C(=N\O)c1ccc2c3ccccc3n(C)c2c1	i	nt	nt	i	i	i	nt	nt	nt
CC(C)Nc1nc(C#N)nc(NC(C)C)n1	i	i	i	i	i	11.2	12292	nt	+
Cc1ccc(S(=O)(=O)Cn2nnnc2C(c2ccccn2)N2CCN(c3ccccc3)CC2)cc1 (configuration not stated)	i	i	i	i	i	i	nt	nt	nt
COC(=O)c1ccc(OCCOc2ccc(C(=O)OC)cc2)cc1	nt	nt	nt	i	nt	nt	nt	nt	nt
Cc1ccc(C(=O)Nc2nc3ccc(S(C)(=O)=O)cc3s2)s1	i	i	i	i	i	i	nt	nt	nt
Cc1cc(C)nc(SCCCn2c(=O)[nH]c3ccccc32)n1	i	i	i	i	i	i	nt	nt	nt
COc1ccccc1N1CCN(C(=O)C(NS(=O)(=O)c2cccs2)c2ccccc2)CC1 (configuration not stated)	i	i	i	i	i	i	nt	nt	nt
Brc1cnc(N2CCCC2)nc1N1CCOCC1	nt	i	i	i	nt	6	18712	i	+
SMILES	FXIIa inh mix	M1 ag	M1 antag	DAT uptake mod	FXIa mix inh	D1 mod	D1 mod confirm	D1 ag no DA	Isoprot counter
CC(C)(C)C1=Nn2c(nnc2C2CCCCC2)SC1	nt	i	i	i	nt	24	19908	i	+
FC(F)Sc1nnc(-c2cccs2)n1-c1ccccc1	i	i	i	i	i	6.93	13848	i	+
COC(=O)c1cc(CSc2nnc(NC3CCCCC3)s2)oc1C	i	i	i	i	i	10	10504	i	+
COc1ccc(CCNc2oc(Cc3cccc4ccccc34)nc2C#N)cc1OC	i	i	i	i	i	i	nt	nt	nt
CCn1c(=O)c(C(=O)NCc2cccnc2)c(O)c2ccccc21	i	i	i	-8.4	i	4.8	13308	i	i
Cc1ccc2oc(=O)c3cnn(CC(=O)NC4CCN(Cc5ccccc5)CC4)c3c2c1	i	i	i	nt	i	i	nt	nt	nt
CC(C)(C)n1ncc2c(=O)n(Cc3c(F)cccc3Cl)cnc21	i	i	i	i	i	6	9180	i	+
CC(C)Nc1nc(NC(C)C)nc(Oc2ccc(/C=N/O)cc2)n1	i	i	i	i	i	5.32	6456	nt	i
COc1ccc(OC)c(N2C(=O)C(Cl)=C(N3CCCCC3)C2=O)c1	i	i	i	i	i	8.9	6148	i	i
CCCCCn1c(Sc2ncccn2)nc2c1c(=O)[nH]c(=O)n2C	nt	i	i	i	nt	20	25988	i	+
CC(=O)NCCn1c(SCc2ccccc2F)nc2ccccc2c1=O	i	i	i	i	i	9.1	8204	i	+
Cc1cc(C)c2cc(CN(CCO)C(=O)Nc3ccc(F)cc3)c(=O)[nH]c2c1	i	nt	nt	i	i	nt	nt	nt	nt
CCC(C)(C)NC(=O)CN(C(=O)c1snc(C(N)=O)c1N)c1ccc2c(c1)OCCO2	i	i	i	i	i	6.6	i	i	i
COc1ccc(-n2c(SCC(=O)Nc3ccc4c(c3)OCO4)nc3ccccc3c2=O)cc1	i	i	i	i	i	i	nt	nt	nt
COc1ccc2cc3c(N)nn(C(=O)Cc4ccccc4OC)c3nc2c1	i	i	i	i	i	2.6	8828	i	i
Cc1cc(C)nc(SCc2nnc(SCC(=O)Nc3nccs3)n2Cc2ccco2)n1	i	i	i	i	i	i	nt	nt	nt
COc1ccccc1N1CCN(C(c2cc3cc(C)ccc3[nH]c2=O)c2nnnn2C2CCCC2)CC1 (configuration not stated)	i	i	i	i	i	i	nt	nt	nt
CC(C)OC(=O)c1cccc(C(=O)Oc2ccccc2)n1	nt	nt	nt	i	nt	nt	nt	nt	nt
CC(C)NC(=O)COc1ccc(Cl)cc1Cl	nt	nt	nt	i	nt	nt	nt	nt	nt
Cc1c(-c2ccc(F)cc2)nc(N)c(C#N)c1-c1ccco1	i	i	i	i	i	5.83	8280	nt	i
COC(=O)CSc1nc2sc3c(c2c(=O)n1-c1ccccc1)CCN(C)C3	i	i	i	i	i	17	10640	i	+
Cc1ccc2[nH]c3c(N4CCOCC4)ncnc3c2c1	i	i	i	i	i	i	nt	nt	nt
COc1cccc(OC)c1OCCCSc1nc(C)cc(=O)[nH]1	i	i	i	i	i	i	nt	nt	nt
Cc1ccc(C)c(Cn2cnc3c(nnn3-c3ccc(F)cc3)c2=O)c1	i	i	i	i	i	i	nt	nt	nt
